# Measured values as given in PubChem BioAssay (NCI).
# Where “and” joins values, the source holds several entries; their conditions need not be identical. Equal values may be shown once. This is part of a sample that, as a whole, favours compounds with a hit. Of some 83,000 tested, about 20% had one in any assay.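 Assay: single dose, 48 h. Readout: percent growth (0 = no net growth; negative = cell death). Active: <10.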 Values without a mark were called inactive. Calls of active or inactive are those of the source.
# Tested on: HL-60(TB) leukemia
# Assay: NCI-60 one-dose screen, 48 h (100 = growth as untreated, 0 = no growth, -100 = all killed)
# Conditions: 10 µM unless noted
row,SMILES,growth
1,O=C(Nc1cccc(Cl)c1)Nc1cc(C(F)(F)F)ccc1Cl,-6.22% (active)
2,Cc1oc2nc[nH]c(=O)c2c1C(=O)/C=C/c1ccc(Cl)cc1,-47.8% (active)
3,C/C(=N/NC(N)=S)c1ccc(C)cc1,92%
4,Cc1ccc2nc3c(n2c1)C(=O)C(=O)c1ccccc1-3,-59.1% (active)
5,COc1ccc(Nc2ncccc2C(=O)NCc2cn(Cc3cccc(Oc4ccccc4)c3)nn2)cc1,32.1%
6,O=C(O)C1CSCN1 (centres undefined),80.4% and 83.9%
7,Cc1nc(N2CCOCC2)sc1S(N)(=O)=O,97.4%
8,CN(C)c1ccc(/C=C/C(=O)c2ccc(-n3cc(CN4CCN(c5cc6c(cc5F)c(=O)c(C(=O)O)cn6C5CC5)CC4)nn3)cc2)cc1,84.6%
9,CSc1nc(N)c(N)c(N)n1,77.8%
10,COC(=O)c1cc(-c2ccc(OC)cc2)[nH]c1N/N=C/c1c(Cl)cccc1Cl,-44.9% (active)
11,C[C@@H]1CCC[C@H]1CC(N)C(=O)O (some centres undefined),112%
12,O=C(c1ccccc1)[C@H]1[C@@H]2CCCN2[C@]2(C(=O)Nc3ccc(F)cc32)[C@]12C(=O)Nc1ccccc12,68.3%
13,Oc1c(Cl)cc(Cl)cc1C=NCC1CCC(CN=Cc2cc(Cl)cc(Cl)c2O)CC1 (centres undefined),73.9%
14,COc1ccc(C(O)c2cc3c(N)c(C(=O)Nc4ccccc4)sc3nc2C)cc1 (centres undefined),-68.5% (active)
15,CCC(=O)Oc1ccc(/C(=C(/C)Cc2cccc(OC)c2)c2ccc(OCCN(C)C)cc2)cc1,91.3%
16,O=C1c2c(O)ccc(O)c2C(=O)c2c(NCCNCCO)ccc(NCCNCCO)c21,-28.5% (active) and -59.5% (active)
17,COc1ccc(-c2cc(C(=O)N=Nc3c(O)[nH]c4ccccc34)no2)cc1,91.8%
18,CN(C)Cc1ccc[nH]1,109%
19,CC(C)(C)OC[C@@H]1N=C(c2ccc(Br)cc2)Nc2nc3ccccn3c2C1=O,33.1%
20,Cc1ccc(Sc2nnc(/N=C3\C(=O)Nc4ccccc43)s2)cc1,95.9%

row,SMILES,growth
1,Cc1ccc(Nn2c(SCC(=O)Nc3nc(-c4ccccc4)cs3)nc(C)c2C)cc1,63.8%
2,CC1CCC(=O)N1c1ccc(N)cc1 (centres undefined),104%
3,COc1cc(NCCCCN=C(N)N)c2ncccc2c1,103%
4,O=C1C[C@@H]2/C(=C(O)\C=C\c3ccccc3)C(=O)C=C[C@@H]2O1,13.3%
5,CN(O)c1nc(N(C)O)nc(N2CCOCC2)n1,21.5%
6,CC(=O)OCC1OC(OCC2OC(OC(C)=O)C(OC(C)=O)C(OC(C)=O)C2OC(C)=O)C(OC(C)=O)C(OC(C)=O)C1OC(C)=O (centres undefined),115%
7,N#C/C(=C\c1ccc([N+](=O)[O-])s1)c1nc2cc(Cl)ccc2s1,44.8%
8,NNc1ccc2ccccc2c1,98.4% and 108%
9,O=C(N/N=C/c1ccccc1O)c1ccncc1,29.8%
10,CCC(=O)Oc1ccc(OCc2ccccc2)cc1,35.9% and 84.2%
11,Nc1cccc(NC(=O)C(=O)Nc2cccc(N)c2)c1,97.5%
12,O=C(/C=C/c1ccc(C(F)(F)F)cc1)c1ccc(Nc2nc(NCCO)nc(N3CCOCC3)n2)cc1,15.4%
13,CCCCCCCOc1cccc(/C=C2\N=C3SCCCN3C2=O)c1,65%
14,Cc1ccc(S(=O)(=O)Nc2sccc2-c2nc(-c3ccccc3)no2)cc1,105%
15,COc1ccc2cc(/C=C3\N=C(c4cc(OC)c(OC)c(OC)c4)OC3=O)c(OC)nc2c1,95.3%
16,CCCCCCN(CCCCCC)c1ccc(/C=C2/SC(=O)N(c3nc(N4CCCC4)nc(N4CCCC4)n3)C2=O)c(C)c1,20.2%
17,O=C1c2cccc3cccc(c23)C(=O)N1CC#Cc1ccc2c3c(cccc13)C(=O)N(CCO)C2=O,112%
18,CCN1CCOC1C(C)C (centres undefined),90%
19,O=C(Cn1c(-c2ccc([N+](=O)[O-])cc2)nc2ccccc21)NNC(=O)c1cccnc1,65.9%
